Test results reported in PubChem BioAssay (Tox21).
Where “and” joins values, the source holds several entries; their conditions need not be identical. Identical values can stand only once. Results filed as inconclusive are left out. A call without a number means that no potency is given here. Some compounds were tested as several samples or in several runs, with calls that do not always agree. Calls of active or inactive are those of the source. Calls come from the whole dose curve; as a rule, active = well fitted cell-killing curve with a large enough effect in the repeat runs; inconclusive = weak or mixed curves; inactive = no such curve, though single readings can be large or run the other way.

Experiment: qHTS assay for identifying genotoxic compounds that show differential cytotoxicity against isogenic chicken DT40 cell lines with known DNA damage response pathways - Rad54/Ku70 mutant cell line (AID 743015); note: nearly all actives have a fitted effect of over 60% in size
Conditions: DT40 Rad54/Ku70 mutant viability, CellTiter-Glo, 40 h; series mostly up to 66.8 µM
Source text: National Center for Advancing Translational Sciences [NCATS]
NIH Chemical Genomics Center [NCGC]
U.S. Environmental Protection Agency [EPA]
National Institutes of Environmental Health Sciences [NIEHS]
National Toxicology Program [NTP]
U.S. Food and Drug Administration [FDA]
DNA repair pathways play a critical role in cellular homeostasis by repairing DNA damage induced by endogenous processes and xenobiotics. Isogenic chicken DT40 cell lines deficient in different DNA repair pathways can be used to identify genotoxic compounds and aid in characterizing the nature of the DNA damage induced. Two DNA repair-deficient cell lines with disrupted genes, Rad54/Ku70 or Rev3, were used to screen the Tox21 10K compound library. Possible genotoxicity was based on the presence of a significant increase in cytotoxicity in one or more of the DNA repair-deficient cell lines compared to that observed in the parental DNA repair-proficient cell line. CellTiter Glo viability assay (Promega, Madison, WI) was used to measure cell viability in these cells after compound treatment. This assay includes the data from the Rad54/Ku70 mutant cell line.
Tox21 Assay Protocol Summary:
300 DT40 mutant cells in 5 uL/well were dispensed into white, solid-bottom 1536-well plates using a Multidrop Combi (ThermoFisher Scientific, Waltham, MA) dispenser. After the assay plates were incubated at 37 C/5% CO2 for approximately 0.5 hour, 23 nL of compounds dissolved in DMSO, positive controls or DMSO only was transferred into the assay plate by a pintool work station (Kalypsys, San Diego, CA). The assay plates were incubated at 37 C/5% CO2 for 40 hours. After 5 uL per well of CellTiter-Glo reagent was added into each well of the assay plates, the plates were incubated for 30 min at room temperature and the luminescence intensity of the plates was measured using a ViewLux (PerkinElmer, Shelton, CT) plate reader.
Potency is the fitted concentration of half-maximal effect.

Row | Compound | Potency
1 | CNCC[C@@H](Oc1ccccc1C)c1ccccc1 | 29.8 µM (active)
2 | C=CC(=O)OCCOC(=O)CCC(=O)O | inactive
3 | CC(=O)OCCc1ccccc1 | inactive
4 | CCCCC(CC)(CO)CO | inactive
5 | COc1ccc2[nH]c(S(=O)Cc3ncc(C)c(OC)c3C)nc2n1 (stereo not given) | 29.8 µM (active)
6 | O=S(=O)(O)c1ccc(O)c2ncccc12 | inactive
7 | O=C(CC(=O)c1ccccc1)c1ccccc1 | 23.3 µM (active)
8 | NCCCOCCOCCOCCCN | 7.7 µM (active)
9 | COC(Cc1ccccc1)OC | inactive
10 | Cc1ncsc1CCO | inactive
11 | CC(C)NCC(O)c1cc(O)cc(O)c1 (stereo not given) | inactive
12 | CCCOc1ccc2nc(NC(=O)OC)[nH]c2c1 | 0.335 µM (active)
13 | CN1CCC(=C2c3ccccc3C=Cc3ccccc32)CC1 | 13.3 µM (active)
14 | CC(C)(C)c1ccc(OCC2CO2)cc1 (stereo not given) | inactive
15 | CC(C)=CCCC(C)CC=O (stereo not given) | inactive
16 | O=C(Cl)c1ccc([N+](=O)[O-])cc1 | inactive
17 | CC(C(=O)O)c1ccc(-c2ccccc2)c(F)c1 (stereo not given) | inactive
18 | C[C@H](CCC(=O)O)[C@H]1CC[C@H]2[C@@H]3[C@H](O)C[C@@H]4C[C@H](O)CC[C@]4(C)[C@H]3CC[C@]12C | inactive
19 | O=C(c1ccccc1)c1ccc2n1CCC2C(=O)O (stereo not given) | inactive
20 | N#Cc1cc2ccccc2c2ccccc12 | inactive

Row | Compound | Potency
21 | CC(=O)/C=C/C1C(C)=CCCC1(C)C (stereo not given) | inactive
22 | CC1=CC(=O)/C(=C(/C)O)C(=O)O1 | inactive
23 | NC[C@H]1O[C@H](O[C@H]2[C@H](O)[C@@H](O[C@H]3O[C@H](CO)[C@@H](O)[C@H](N)[C@H]3O)[C@H](N)C[C@@H]2N)[C@H](O)[C@@H](O)[C@@H]1O | inactive and 1.89 µM (active)
24 | N#Cc1c(F)cccc1F | inactive
25 | Cn1c(NCCN(CCO)CCCc2ccc([N+](=O)[O-])cc2)cc(=O)n(C)c1=O | inactive
26 | NC(N)=N/N=C/c1c(Cl)cccc1Cl | 21.1 µM (active)
27 | Cc1ccc(C(=O)C(C)CN2CCCCC2)cc1 (stereo not given) | 26.6 µM (active)
28 | CN(C)CCCOc1nn(Cc2ccccc2)c2ccccc12 | 11.4 µM (active)
29 | O=[N+]([O-])c1cc[n+]([O-])cc1 | inactive
30 | COc1ccccc1OC(=O)Oc1ccccc1OC | inactive
31 | COc1cc(C(C)(C)C)c(O)c(C(C)(C)C)c1 | 30.6 µM (active)
32 | CCCCCOC(=O)c1ccc(O)cc1 | 61.9 µM (active)
33 | Cc1cc(O)ccc1N | 9.74 µM (active)
34 | CCCCCCCCCC=O | inactive
35 | CC(=O)O[C@H]1C[C@@H]2CC[C@@H]3[C@H](CC[C@@]4(C)[C@H]3C[C@H]([N+]3(C)CCCCC3)[C@@H]4OC(C)=O)[C@@]2(C)C[C@@H]1N1CCCCC1 | inactive
36 | CC(=O)Nc1ccc(/C=N/NC(N)=S)cc1 | inactive
37 | CN1CCN(C2=Nc3cc(Cl)ccc3Nc3ccccc32)CC1 | 26.6 µM (active)
38 | COc1ccc(OC)c(OC)c1 | inactive
39 | C1=Cc2ccccc2C1 | inactive
40 | Nc1nc(CC(=O)O)cs1 | inactive
